Counter-ions that a name gives are not always drawn.

This assay relates to Danio rerio larvae (5 dpf). The assay can be described thus: habituation (activity change first vs second 5 min of 1-s interval sound, period 17) minus DMSO control (percentage points); higher = larger habituation measure than DMSO larvae. The settings on record: 10 µM; exposure time: 3 h pre-incubation + 3 h imaging. The procedure:
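Wild-type 5 dpf zebrafish larvae (n=48 per drug, 96-well plates, 28.5 °C) were exposed to Tocris FDA-approved library compounds at 10 µM (0.1% DMSO) for 3 h before and 3 h during imaging. Images were taken every 6 s during visual and acoustic stimuli, and larvae were tracked with Z-LaP Tracker. Each measure is the treated-group mean minus the DMSO control mean (n=844), in percentage points. This mapping covers compounds with 5-character plate codes.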
Regarding `CCc1nc(N)nc(N)c1-c1ccc(Cl)cc1` [Pyrimethamine], the habituation stood at 3.38.

With `CCCCCCCN(CC)CCCC(O)c1ccc(NS(C)(=O)=O)cc1` (configuration not stated) [Ibutilide hemifumarate], the habituation was -0.126.

Turning to `OCCN1C[C@H](O)[C@@H](O)[C@H](O)[C@H]1CO` [Miglitol], the habituation was -1.71.

With `CN[C@H]1CC[C@@H](c2ccc(Cl)c(Cl)c2)c2ccccc21` [Sertraline hydrochloride], the habituation is -8.76.

Consider `CN(C)C(=N)NC(=N)N` [Metformin hydrochloride], for which the habituation came to 2.17.

Regarding `Clc1ccc2nsnc2c1NC1=NCCN1` [Tizanidine hydrochloride], the habituation was -2.36.

As to `CC(C)OC(=O)C(C)(C)Oc1ccc(C(=O)c2ccc(Cl)cc2)cc1` [Fenofibrate], the habituation is -2.39.

On to `C#CCN[C@@H]1CCc2ccccc21` [Rasagiline mesylate], for which the habituation amounted to 3.64.

Regarding `O=c1n(CCCN2CCN(c3cccc(Cl)c3)CC2)nc2ccccn12` [Trazodone hydrochloride], the habituation is -12.5.

Turning to `CNC(=O)c1cc(Oc2ccc(NC(=O)Nc3ccc(Cl)c(C(F)(F)F)c3)cc2)ccn1` [Sorafenib], the habituation was -9.55.

With `COc1ccccc1OCC(O)CN1CCN(CC(=O)Nc2c(C)cccc2C)CC1` (configuration not stated) [Ranolazine dihydrochloride], the habituation is -2.2.

`O=C1CCc2ccc(OCCCCN3CCN(c4cccc(Cl)c4Cl)CC3)cc2N1` [Aripiprazole]: the habituation was -7.85.

As to `CC(=O)Nc1ccc(O)cc1` [Acetaminophen], the habituation is -1.62.

Regarding `CNS(=O)(=O)Cc1ccc2[nH]cc(CCN(C)C)c2c1` [Sumatriptan succinate], the habituation was determined as 2.06.

For `CC[C@H]1OC(=O)[C@H](C)[C@@H](O[C@H]2C[C@@](C)(OC)[C@@H](O)[C@H](C)O2)[C@H](C)[C@@H](O[C@@H]2O[C@H](C)C[C@H](N(C)C)[C@H]2O)[C@](C)(O)C[C@@H](C)CN(C)[C@H](C)[C@@H](O)[C@]1(C)O` [Azithromycin], the habituation stood at 3.26.

In the case of `C[C@H]1O[C@H](O[C@H]2[C@H](O)[C@@H](O)[C@@H](O[C@H]3[C@H](O)[C@@H](O)C(O)O[C@@H]3CO)O[C@@H]2CO)[C@H](O)[C@@H](O)[C@@H]1N[C@H]1C=C(CO)[C@@H](O)[C@H](O)[C@H]1O` (some centres not stated) [Acarbose], the habituation was determined as 1.19.

`OCc1cc(C(O)CNCCCCCCOCCCCc2ccccc2)ccc1O` (configuration not stated) [Salmeterol xinafoate]: the habituation is -0.659.

On to `O=C(O)C[C@H](O)C[C@H](O)/C=C/c1c(C2CC2)nc2ccccc2c1-c1ccc(F)cc1` [Pitavastatin calcium], for which the habituation is -5.34.

Regarding `CC(C)(C(=O)O)c1ccc(C(O)CCCN2CCC(C(O)(c3ccccc3)c3ccccc3)CC2)cc1` (configuration not stated) [Fexofenadine hydrochloride], the habituation worked out at 3.94.

In the case of `CCCC1O[C@@H]2C[C@H]3[C@@H]4CCC5=CC(=O)C=C[C@]5(C)[C@H]4[C@@H](O)C[C@]3(C)[C@]2(C(=O)CO)O1` (some centres not stated) [Budesonide], the habituation is -1.55.

Take `CC(=O)Oc1cc2c(s1)CCN(C(C(=O)C1CC1)c1ccccc1F)C2` (configuration not stated) [Prasugrel]: the habituation is 0.528.

With `COc1cc(N)c(Cl)cc1C(=O)NC1CCN(CCCOc2ccc(F)cc2)CC1OC` (configuration not stated) [Cisapride], the habituation stood at 4.4.

In the case of `COCCc1ccc(OCC(O)CNC(C)C)cc1` (configuration not stated) [Metoprolol tartrate], the habituation was -3.41.

For `N#C[C@@H]1C[C@@H]2C[C@@H]2N1C(=O)[C@@H](N)C12CC3CC(CC(O)(C3)C1)C2` [Saxagliptin hydrochloride], the habituation was found to be 2.76.

For the compound `C[C@@H]1C[C@H]2[C@@H]3CCC4=CC(=O)C=C[C@]4(C)[C@@]3(F)[C@@H](O)C[C@]2(C)[C@@]1(O)C(=O)CO` [Dexamethasone], the habituation amounted to 2.24.

As to `CN(C)CCc1c[nH]c2ccc(C[C@H]3COC(=O)N3)cc12` [Zolmitriptan], the habituation is -0.595.

Consider `N#Cc1ccc2[nH]cc(CCCCN3CCN(c4ccc5oc(C(N)=O)cc5c4)CC3)c2c1` [Vilazodone hydrochloride], for which the habituation is -2.05.

Turning to `CCCc1nn(C)c2c(=O)[nH]c(-c3cc(S(=O)(=O)N4CCN(C)CC4)ccc3OCC)nc12` [Sildenafil citrate], the habituation is -2.72.

On to `NS(=O)(=O)c1cc2c(cc1Cl)NC(C1CC3C=CC1C3)NS2(=O)=O` (configuration not stated) [Cyclothiazide], for which the habituation stood at 1.92.

On to `COc1cc([C@@H]2c3cc4c(cc3[C@@H](O[C@@H]3O[C@@H]5CO[C@@H](C)O[C@H]5[C@H](O)[C@H]3O)[C@H]3COC(=O)[C@H]23)OCO4)cc(OC)c1O` [Etoposide], for which the habituation is 1.7.

For the compound `CC(C)COCC(CN(Cc1ccccc1)c1ccccc1)N1CCCC1` (configuration not stated) [Bepridil hydrochloride], the habituation was -5.91.

Turning to `COc1ccccc1Oc1c(NS(=O)(=O)c2ccc(C(C)(C)C)cc2)nc(-c2ncccn2)nc1OCCO` [Bosentan], the habituation turned out to be 4.58.

As to `Cc1cc2c(s1)Nc1ccccc1N=C2N1CCN(C)CC1` [Olanzapine], the habituation was 0.758.

As for `COc1cc2nccc(Oc3ccc(NC(=O)C4(C(=O)Nc5ccc(F)cc5)CC4)cc3)c2cc1OC`, the habituation is -4.58.

In the case of `OC(c1cc(C(F)(F)F)nc2c(C(F)(F)F)cccc12)C1CCCCN1` (configuration not stated) [Mefloquine hydrochloride], the habituation turned out to be 3.04.

On to `CNCc1ccc(-c2[nH]c3cc(F)cc4c3c2CCNC4=O)cc1` [Rucaparib camsylate], for which the habituation came to 5.03.

As to `NC(=O)OCC(COC(N)=O)c1ccccc1` [Felbamate], the habituation is 2.5.
